From PubChem
Shown are actives, neighbours in structure and some others; about 1.2% of the full set was active somewhere.
RGS4-Gao reg: modulates binding of RGS4 to human Galphao; Multiplexed bead flow cytometry; actives lie on both sides; binding response (% of control), % at 10 µM; 0.33% of 220,000 active; AID 1415; in the data active means binding response below about 49% or above about 150%; inactive means in between;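 further: fluorescent Galphao activated with aluminum fluoride binding bead-coupled RGS4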
Target sequence (P09471 whole entry, looked up): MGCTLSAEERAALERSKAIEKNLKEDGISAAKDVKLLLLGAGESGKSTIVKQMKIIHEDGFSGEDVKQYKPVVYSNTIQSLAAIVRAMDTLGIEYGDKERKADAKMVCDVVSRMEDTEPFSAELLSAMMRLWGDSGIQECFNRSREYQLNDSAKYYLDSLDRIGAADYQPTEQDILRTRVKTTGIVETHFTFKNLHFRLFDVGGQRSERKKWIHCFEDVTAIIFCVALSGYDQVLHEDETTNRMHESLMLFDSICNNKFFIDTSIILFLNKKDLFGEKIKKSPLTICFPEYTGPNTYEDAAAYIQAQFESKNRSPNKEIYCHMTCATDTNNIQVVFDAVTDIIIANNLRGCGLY
Avidin fluor: compound fluoresces at 488/530 nm on avidin beads | compound fluorescence 488/530 nm, flow cytometry; stronger effect = higher value | fluorescence (KMESF) at 10 µM | 0.38% of 220,000 active | AID 1775; in the data active means fluorescence above about 47
RGS8-Gao reg: modulates binding of RGS8 to human Galphao; P09471; multiplexed bead flow cytometry; actives lie on both sides; response (percent of control binding), % at 10 µM; 0.34% of 220,000 active; AID 1423; in the data active means response below about 60% or above about 140%; inactive means in between;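 further: Galphao activated as the GDP aluminium fluoride complex binding bead-coupled RGS8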
RGS7-Gao reg: regulators of human RGS7-Galphao interaction; P09471; Multiplexed bead flow cytometry, RGS7-Galphao binding; actives lie on both sides; binding response (% of control), % at 10 µM; 0.35% of 220,000 active; AID 1439; in the data active means binding response below about 49% or above about 150%; inconclusive means no clear call, values can overlap the other calls; inactive means in between;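 further: fluorescent Galphao held in activated GDP-AlF4 state binding bead-coupled RGS7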
GSH bead fluor: compound fluoresces at 488/530 nm on GSH beads; GSH beads flow cytometry, compound fluorescence 488/530 nm; stronger effect = higher value; fluorescence (KMESF) at 10 µM; 0.25% of 190,000 active; AID 1776; in the data active means fluorescence above about 89;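 further: glutathione beads carrying GST-tagged Bcl family fusion proteins plus one bare bead set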
RGS16-Gao: modulates binding between human RGS16 and Galphao; O15492+P09471; bead-based flow cytometry RGS16-Galphao binding, fluorescence; actives lie on both sides; binding response (% of control), % at 10 µM; 0.38% of 220,000 active; call rule not given here;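 further: Galphao activated by GDP with aluminum fluoride before binding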
Target sequence (O15492 whole entry, looked up): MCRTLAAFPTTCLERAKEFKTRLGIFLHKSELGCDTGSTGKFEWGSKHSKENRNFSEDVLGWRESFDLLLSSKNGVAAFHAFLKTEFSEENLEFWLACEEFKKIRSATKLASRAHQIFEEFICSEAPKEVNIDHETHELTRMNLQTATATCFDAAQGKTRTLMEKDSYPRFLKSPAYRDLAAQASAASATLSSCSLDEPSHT
Target sequence (P09471 whole entry, looked up): as the sequence (P09471 whole entry, looked up) above
Large screens that a line does not name were inactive; [ ] = remark or other dose.

CSS(=O)(=O)c1cccc2cccnc12	RGS7-Gao reg inconclusive (no result: GSH bead fluor)
Cn1cccc2[nH]c(=O)nc1-2	RGS7-Gao reg inconclusive (no result: GSH bead fluor)
Oc1ccc(C=Nc2ccc3ncccc3c2)c(O)c1	Avidin fluor 69
Cc1ccccc1NC(=O)C1CCCN1C(=O)NC1CCCCC1 (centres undefined)	GSH bead fluor 263
CC1(C)CC(=O)C=C(Nc2ccccc2F)C1	GSH bead fluor 267
CCOC(=O)N1CCN(c2cc(NCCO)c([N+](=O)[O-])c3nonc23)CC1	Avidin fluor 103
Cc1cc2cc(C)c3nnc(SCC(=O)N4CCc5ccccc54)n3c2cc1C	RGS4-Gao reg 22, RGS8-Gao reg 12, RGS7-Gao reg 14, RGS16-Gao 1.3
COc1cccc(C(=O)NNC(=O)Cc2cccs2)c1	none
Cc1cc(C)nc(NS(=O)(=O)c2ccc(NC(=S)NC(=O)CC(C)C)cc2)n1	RGS4-Gao reg 208[activator], Avidin fluor 118, RGS7-Gao reg 194[activator], RGS16-Gao 270[activator]
Cc1c(Br)c([N+](=O)[O-])nn1CC(=O)c1ccccc1	none
CN(C)CCNC(=S)Nc1cccc(Cl)c1	RGS4-Gao reg 21.7, RGS8-Gao reg 12.0, RGS7-Gao reg 14.5, RGS16-Gao 0.9
CCOc1ccc(C(=O)Nc2nnn(CC)n2)cc1	none
C=CCN=C1S/C(=C\c2ccc(Cl)cc2)C(=O)N1CC=C	Avidin fluor 49, RGS7-Gao reg inconclusive (no result: GSH bead fluor)
CCOc1ccccc1NC(=O)Nc1ccc(Br)cn1	none
O=C(Nn1c(-c2ccccc2)nc2ccccc2c1=O)c1cccs1	none
S=C(Nc1ccc(Cc2ccncc2)cc1)Nc1cccc(Cl)c1	RGS7-Gao reg inconclusive
COc1ccc(N(C)C(=O)c2cc3c(s2)-c2c(C)cccc2OC3)c(OC)c1	RGS7-Gao reg inconclusive (no result: GSH bead fluor)
COc1cccc(/C=C/C(=O)Nc2ccccc2N2CCOCC2)c1	none
COCC(C)NC(=O)C(C)Oc1ccccc1 (centres undefined)	none
COC(=O)c1ccc(OC(=O)c2ccccn2)cc1	GSH bead fluor 269
Cc1c(-c2cccc(Cl)c2)nc2ccccc2c1C(=O)OC/C(O)=C(\C#N)c1nc2ccccc2[nH]1	none
O=C(NCc1ccccc1)c1c[nH]c2cc3c(cc2c1=O)OCCO3	GSH bead fluor 89
CCOC(=O)C1(CCCc2ccccc2)CCN(Cc2ccn[nH]2)CC1	none
O=C(C1CCOCC1)N1CCC(CO)(CCc2ccccc2)CC1	none
O=c1oc2ccccc2cc1-c1nc2c(s1)CCc1ccccc1-2	none
O=C(COC(=O)Cn1cnc2ccccc21)NCCC1=CCCCC1	GSH bead fluor 257
CCOC(=O)NC(=O)CSc1nnnn1-c1ccccc1	Avidin fluor 109
COCCOC(=O)c1c(C)oc2ccc(OCC=C(C)C)cc12	Avidin fluor 48
O=[N+]([O-])c1ccc2[nH]c(O)c(N=NC3CS(=O)(=O)CC3O)c2c1 (centres undefined)	RGS7-Gao reg inconclusive (no result: GSH bead fluor)
COc1ccc(Nc2nc(N)c([N+](=O)[O-])c(NCc3ccccc3)n2)cc1	Avidin fluor 56, RGS7-Gao reg inconclusive (no result: GSH bead fluor)
O=C(CCS(=O)(=O)c1ccc(Cl)cc1)Nc1ccc(N2CCOCC2)cc1	RGS7-Gao reg inconclusive (no result: GSH bead fluor)
Cc1ccc(C(C(=O)NC2CCCC2)N(Cc2cccnc2)C(=O)c2snc(C(N)=O)c2N)o1 (centres undefined)	none
Nn1c(SCc2cn3ccsc3n2)nnc1-c1ccncc1	GSH bead fluor 266
COc1ccccc1NC(=O)CN1C(=O)NC2(CCCCCCC2)C1=O	none
Cc1cc(C)c2nc(SCC(=O)NCC3CCCO3)c(C#N)cc2c1 (centres undefined)	none
Cc1nn(-c2ccccc2)c(N2CCCC2)c1/C=N/NC(=O)c1ccccc1O	none
CC(=O)OCC(=O)Nc1ccc([N+](=O)[O-])cc1Cl	none
CCOC(=O)c1cnn(-c2ccc(C)cc2)c1N	GSH bead fluor 255
O=c1nc(Nc2ccc(Br)cc2)sc2ccc([N+](=O)[O-])cc12	RGS7-Gao reg inconclusive (no result: GSH bead fluor)
COc1ccc(C2=C(O)C(C)N(c3ccccc3)C2=N)cc1OC (centres undefined)	Avidin fluor 53
N#C/C(=C\c1ccc(O)c(O)c1)S(=O)(=O)c1ccccc1	RGS4-Gao reg 223.3[activator], RGS8-Gao reg 154.9[activator], RGS7-Gao reg 203.3[activator], RGS16-Gao 259.4[activator] (no result: Avidin fluor)
Cc1nccnc1Sc1ccccc1	RGS7-Gao reg inconclusive (no result: GSH bead fluor)
Nc1c(C(=O)C2CC2)sc2nc(-c3ccccc3)cc(C(F)(F)F)c12	GSH bead fluor 126
CCc1nc2c(sc3nc4c(cc32)COC(C)(C)C4)c(=O)n1Cc1ccco1	Avidin fluor 65
Cc1cc(NC(=O)CN2C(=O)NC(C)(c3ccc(OC(F)F)cc3)C2=O)no1 (centres undefined)	Avidin fluor 48
COc1ccc(Cn2c(C)nnc2-c2cnn(C)c2N)cc1OC	none
CC1Cc2ccccc2N1C(=O)CN1C(=O)C(=O)N(Cc2ccccc2)C1=O (centres undefined)	GSH bead fluor 260
O=C(NN1C(=O)C2CC=C(Cl)CC2C1=O)c1ccncc1 (centres undefined)	none
O=C(Cc1ccc(-n2c(=O)[nH]c3ccsc3c2=O)cc1)N1CCN(c2ccc(Cl)cc2)CC1	none
CC1=CC=CN2CC(O)CN=C12 (centres undefined)	none
CCCn1c2c(c(O)c(C(=O)NCc3ccccc3)c1=O)CCCC2	Avidin fluor 54
O=C(COC(=O)c1cc2ccccc2oc1=O)Nc1ccc(F)cc1F	RGS7-Gao reg inconclusive (no result: GSH bead fluor)
Cc1ccc(Nc2nc(N)c([N+](=O)[O-])c(NCc3ccccc3)n2)cc1	RGS7-Gao reg inconclusive (no result: GSH bead fluor)
c1ccc(C(c2ccccc2)c2noc(CN3CCC(c4ccncc4)CC3)n2)cc1	none
CCN(CC)S(=O)(=O)c1cccc(NC(=O)COC(=O)c2ccc(Br)o2)c1	GSH bead fluor 255
CN1CCN(c2ccc(Cl)cc2NC(=O)c2nn(-c3ccccc3)c(=O)c3ccccc23)CC1	GSH bead fluor 92
CCc1ccccc1NC(=O)Cn1cccc1C1=NC(c2ccccc2)CO1 (centres undefined)	Avidin fluor 51
CN(C)/C=N/C1=C(C#N)C(c2cccs2)c2ccc3ccccc3c2O1 (centres undefined)	none
O=C(O)Cc1ccc(S(=O)(=O)Nc2ccccc2C(=O)O)cc1	none
O=c1oc2cc(O)ccc2cc1-c1nc2c(s1)CCc1ccccc1-2	GSH bead fluor 159
CC(Oc1ccc(Cl)cc1Cl)c1nc(-c2ccc(NC(=O)c3ccncc3)cc2)no1 (centres undefined)	GSH bead fluor 97
CCOC(=O)c1ccc(S(=O)(=O)N2CCN(S(=O)(=O)CC)CC2)cc1	none
COC(C#CCCN(C)C)(c1ccccc1)c1ccccc1	none
Cc1cc(C(=O)NCC(=O)OC(C(=O)Nc2cc(C(F)(F)F)ccc2Cl)c2ccccc2)ccc1[N+](=O)[O-] (centres undefined)	GSH bead fluor 257
Cc1cccc(-c2c3c(=O)n(C)c(=O)n(C)c3cn2CC2CCCO2)c1 (centres undefined)	GSH bead fluor 261
CCOC(CCc1c(C)nc(NC(C)=O)[nH]c1=O)OCC	RGS7-Gao reg inconclusive (no result: GSH bead fluor)
Cc1ccc(N(CC(O)CN2CCCCC2)S(=O)(=O)c2ccccc2[N+](=O)[O-])cc1 (centres undefined)	none
CC(=O)Nc1ccc2c(c1)C(=O)c1ccccc1C2=O	Avidin fluor 59
COc1ccccc1NC(=O)Nc1ccc(Br)cn1	GSH bead fluor 266
O=C(O)C1C2CCC(C2)C1C(=O)NCc1ccco1 (centres undefined)	none
Cc1cc2cc(C)c3nnc(SCC(=O)N4CCCc5ccccc54)n3c2cc1C	none
